From PubChem BioAssay (NCATS)
Activity calls are given as the source filed them. Calls come from the whole dose curve.

Assay: qHTS drug screen for cell cycle checkpoint inhibitors in PARPi-resistant BRCA-mutant ovarian cancer cell lines. (AID 1963452)
Conditions: PEO1/OlaR viability, CellTiter-Glo luminescence, 96 h; for Z-AUC: stronger effect = lower value
Outline: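 PEO1, PEO4 and PEO1/OlaR ovarian cancer cells, 600 per well, exposed 96 h at 37C to a dilution series. Viability read by CellTiter-Glo luminescence, normalized to DMSO and empty wells; activity summarized as Z-AUC.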

[1] = measured here: PEO1 parental Z-AUC
Potency is the fitted concentration of half-maximal effect.

Compound	Z-AUC	Z-AUC [1]	Z-AUC (measured here: PEO4 Z-AUC)	Potency
Cn1cc(-c2ccc(F)c(C(F)(F)F)c2)nc1C1CCN(c2ncnc3[nH]ncc23)CC1	-0.225 (inactive)	-0.264	-0.487	
CC(C)(CNC(=O)c1cccc(-c2noc(C(F)(F)F)n2)c1)c1coc(-c2ccccc2)n1	0.0442 (inactive)	0.732	0.975	
CCNC1(C(N)=O)CCN(c2ncnc3c2nc(-c2ccccc2Cl)n3-c2ccc(Cl)cc2)CC1	0.84 (inactive)	0.367	0.247	
Cc1c(NC(=O)c2cc3c(s2)CCCC3)cccc1-c1cn(C)c(=O)c(Nc2ccc(C3C(=O)N(C)CCN3C)cc2)n1 (configuration not stated)	1.18 (inactive)	0.426	0.277	
Cc1c(F)ccc(C(=O)Nc2cc([N+](=O)[O-])ccc2N2CCN(C)CC2)c1Cl	0.532 (inactive)	0.409	-0.0381	
Fc1ccc2[nH]ccc2c1-c1nc(N2CCOCC2)c2sc(CN3CCN(CC4CC4)CC3)cc2n1	-0.813 (inactive)	-0.565	-0.474	
O=C(CCl)Nc1cccc(NC2=NS(=O)(=O)c3ccccc32)c1	-0.599 (inactive)	-0.67	-0.526	
Cc1cc(C(=O)Nc2cc(Oc3ccc4nc(NC(=O)C5CC5)cn4n3)ccc2C)n(C)n1	-0.702 (inactive)	-1.33	-1.31	
COC1CCN(C(=O)c2cc(Cc3n[nH]c(=O)c4ccccc34)ccc2F)CC1	0.585 (inactive)	-0.393	0.328	
CCCCNc1ncc(-c2ccc(CN3CCOCC3)cn2)c(NC2CCC(O)CC2)n1 (configuration not stated)	-1.2 (inactive)	-1.14	-0.666	
C[C@@H](c1ccc2nccn2c1)n1nnc2ncc(-c3cnn(C)c3)nc21	-0.155 (inactive)	-0.0646	-0.199	
COCC(=O)NC/C=C/c1ccc2ncnc(Nc3ccc(Oc4ccc(C)nc4)c(C)c3)c2c1	-0.178 (inactive)	-0.29	-0.0701	
Cc1cc(-c2nc3cc(F)ccc3s2)ccc1NC(=O)[C@@H](N)CCCCN	-0.88 (inactive)	-1.06	-1.32	
Cc1cn(CCN2CCN(c3ccccc3-c3cc(C#N)cc(C(=O)NCCCN4CCCC4)c3)CC2)c2ccccc12	-0.259 (inactive)	-0.4	-0.379	
CN1CC[C@@H](c2c(O)cc(O)c3c(=O)cc(-c4ccc(C(F)(F)F)cc4Cl)oc23)[C@@H]1CO	-0.123 (inactive)	0.298	0.604	
CC[C@@H](C)Nc1cc(C(=O)NC2CC3CC[C@@H](C2)N3c2ccc(C(=O)C3CC3)cn2)c(C)cc1C(N)=O (some centres not stated)		-1.88	-1.25	0.219 µM (active)
O=C(Nc1ccnc(NC(=O)C2CC2)c1)c1c(Cl)cccc1Cl	-1.13 (inactive)	-0.966	-0.923	
Cc1nnc(C[C@@H]2C=C(c3ccc(Cl)cc3)c3ccccc3-n3c(C)nnc32)o1	0.965 (inactive)	0.533	0.589	
COCCNCc1ccc(-c2cc3nccc(Oc4ccc(NC(=O)C5(C(=O)Nc6ccc(F)cc6)CC5)cc4F)c3s2)nc1	-0.956 (inactive)	-0.642	-0.561	
CCCOc1ccc(CCc2nc3cc(-c4c(C)noc4C)ccc3n2CCN2CCOCC2)cc1	-0.591 (inactive)	-0.719	-0.728	
COc1ccc(CNc2nc(N(CCO)CCO)nc3c2ncn3C(C)C)cc1	-0.772 (inactive)	-0.866	-0.51	
Cn1ncc(Cl)c1-c1cc(C(=O)N[C@H](CN)Cc2cccc(F)c2)sc1Cl	0.3 (inactive)	0.0445	0.251	
Cc1cc(N2CCOCC2)ccc1Nc1nc(NC2CCCCC2)c2[nH]cnc2n1	-0.0672 (inactive)	-0.748	-0.826	
Cn1ncnc1[C@H]1c2n[nH]c(=O)c3cc(F)cc(c23)N[C@@H]1c1ccc(F)cc1	0.447 (inactive)	-1.15	-0.329	
NC(=O)c1ccccc1Nc1ccnc(Nc2cccc(O)c2)n1	-1.9 (inactive)	-1.44	-1.66	
COc1cccc(OCCCN)c1-c1cc(Nc2cnc(C#N)cn2)n[nH]1		-2.4	-2.98	0.0049 µM (active)
Cc1cccc(-c2[nH]ncc2-c2ccc(F)c(-c3cnn(CCO)c3)c2)n1	0.705 (inactive)	0.508	1.13	
CCn1nc(C2CCN(C(=O)CCO)CC2)nc1-c1cnc(N)c(-c2nnc(C(C)(C)C)o2)n1	0.285 (inactive)	0.385	0.568	
COc1cc2ncnc(Nc3ccc(O)c(Br)c3)c2cc1OC	-0.393 (inactive)	0.024	-0.318	
